Reference: PubChem BioAssay (NCI)
Compounds without any hit were thinned out: in the full panel of roughly 79,000, 15% have a hit. A number with no mark means an inactive call. Active and inactive are the calls of the source. Rule as the data show it: active = growth inhibition above about 70%; inactive = the rest.

Tests used:
[1] = NCI Yeast Anticancer Drug Screen. Data for the rad50 strain (AID 155);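 also: 0% = growth of vehicle-only cultures of the same strain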; settings: S. cerevisiae rad50 strain growth inhibition; at 50.0 µM; hits give high values
How it was run: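 Vehicle-treated cultures provide the reference for the growth inhibition reported for compound-exposed, repair-deficient yeast.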

[2] = NCI Yeast Anticancer Drug Screen. Data for the mec2-1 strain (AID 157); settings: S. cerevisiae mec2-1 strain, at 50.0 µM, hits give high values
How it was run: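 Compounds were applied to mec2-1 yeast cells. Their growth was then compared with that of vehicle-treated cultures to give growth inhibition.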

[3] = NCI Yeast Anticancer Drug Screen. Data for the sgs1 mgt1 strain (AID 161);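 also: 0% = growth of cultures given vehicle only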; settings: S. cerevisiae sgs1 mgt1 strain, at 50.0 µM, hits give high values
How it was run: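 Yeast cells carrying a defined DNA-repair defect were exposed to test compounds. Growth inhibition was measured relative to vehicle-treated controls.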

[4] = NCI Yeast Anticancer Drug Screen. Data for the cln2 rad14 strain (AID 165);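 also: 0% = growth equal to vehicle treated cultures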; settings: S. cerevisiae cln2 rad14 strain, at 50.0 µM, hits give high values
How it was run: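 Strain: cln2 rad14 yeast, altered in cell cycle control and DNA damage repair. Read-out: growth inhibition vs vehicle.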

[5] = NCI Yeast Anticancer Drug Screen. Data for the bub3 strain (AID 167); settings: S. cerevisiae bub3 mutant strain, at 50.0 µM, hits give high values
How it was run: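 Mutant yeast screening strain plus compound; vehicle-treated cultures serve as the 0% inhibition reference.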

[6] = NCI Yeast Anticancer Drug Screen. Data for the mlh1 rad18 strain (AID 175); settings: S. cerevisiae mlh1 rad18 strain growth inhibition; at 50.0 µM; hits give high values
How it was run: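 A repair-deficient yeast strain is exposed to test compound, and growth is scored relative to vehicle-treated controls.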

| Structure (SMILES) | growth inhibition [1] | growth inhibition [2] | growth inhibition [3] | growth inhibition [4] | growth inhibition [5] | growth inhibition [6] |
| --- | --- | --- | --- | --- | --- | --- |
| O=C(CCCCCCC(=O)C[N+]12CCC(CC1)C(O)C2)C[N+]12CCC(CC1)C(O)C2 (stereo not drawn) | 39.1% | 4.2% | 21.1% | 0.5% | 3.6% | 15.6% |
| O=C(Nc1ccc(C2=NCCN2)cc1)c1cncc(C(=O)Nc2ccc(C3=NCCN3)cc2)c1 | 5.2% | 22.6% | 16.4% | 50% | 8.95% | 45.6% |
| COc1ccc(-c2c3ccccc3c(-c3ccc(OCCCCCBr)cc3)c3ccccc23)cc1 | -10.4% | -10.7% | -10.6% | -30.1% | -22.5% | 1.4% |
| O=C(O)c1cc(=O)c2cc(Cl)ccc2[nH]1 | -15.5% | -12.2% | -17.1% | -19% | -9.9% | -1.55% |
| Cc1cc(Cl)ncc1[N+](=O)[O-] | -12.2% | 14.3% | 7.55% | -15.9% | -9.65% | 5.75% |
| CCOC(=O)/C(Cl)=C1\SN(C(=O)OCC)N=C1C | -7.65% | -3.7% | -11.4% | 54.7% | 3.8% | 3.65% |
| C/C(=N/NC(=O)c1ccccc1)C(=O)c1ccccc1 | -4.4% | -12.2% | -2.65% | -1.2% | 6% | -0.15% |
| CCOCCOC(=O)c1ccc(C(N)=NC)cc1 | 12.6% | -1.2% | 5.2% | -8.15% | 6.05% | 5.8% |
| CSCCC(NCc1c(O)ccc2c(-c3ccccc3)cc(=O)oc12)C(=O)O (stereo not drawn) | -23.3% | -20.5% | -30.1% | -1.5% | -2.95% | -31.2% |
| CCOC(=O)c1cccc2ncccc12 | -1.6% | 9.35% | -2.8% | -28.2% | -9.05% | 10.8% |
| CN1c2ccccc2N(C(=O)c2ccc([N+](=O)[O-])cc2)C(CC(=O)O)c2cccn21 (stereo not drawn) | 2.6% | -30.9% | -15.8% | 4.6% | -16.3% | 3% |
| CCCCCNN | 0.95% | -4.6% | -8.5% | 9.55% | -6.75% | 26.6% |
| O=c1c(Cl)c(Cl)cnn1-c1ccc([N+](=O)[O-])cc1[N+](=O)[O-] | 5.7% | 6.7% | 3.05% | -4.25% | -0.65% | 5.75% |
| O=C(NC(Cc1ccccc1)C(=O)N1CCOCC1)c1ccccc1 (stereo not drawn) | 6.1% | 12.6% | -1.35% | 3.2% | 1.85% | -0.35% |
| OC1C(O)C2CC1C1C2C2(Cl)CC1(Cl)C(Cl)=C2Cl (stereo not drawn) | 7.6% | -1.55% | 1.5% | -1.35% | -6.1% | 14.3% |
| O=C(O)C(Br)C(O)c1ccccc1 (stereo not drawn) | -5.15% | -2.85% | 0.85% | 2.15% | 4.25% | -8.2% |
| OC1CCCNC1 (stereo not drawn) | 16.9% | -4.5% | 21.1% | 18.1% | 14.5% | 30.2% |
| Clc1ccc(C2=CSC3=NCCN23)cc1 | 3.45% | -1.4% | -9.55% | -97.3% | 16.4% | 1.25% |
| O=C(Cl)C(c1ccccc1)N1C(=O)c2ccccc2C1=O (stereo not drawn) | 7.15% | 2.15% | 0% | -38.5% | -4% | 0.95% |

| Structure (SMILES) | growth inhibition [1] | growth inhibition [2] | growth inhibition [3] | growth inhibition [4] | growth inhibition [5] | growth inhibition [6] |
| --- | --- | --- | --- | --- | --- | --- |
| N#Cc1c(N)nc2c3c1NC(=O)C(C(N)=O)C3c1ccccc1O2 (stereo not drawn) | 6.1% | -3.15% | 5.95% | 2% | -2.6% | -22.4% |
| O=c1cn[nH]c(=O)[nH]1 | 35.4% | 0.7% | 32.5% | 10.8% | 4.9% | 11.5% |
| CCCCCC[C@@H](O)C/C=C\CCCCCCCC(=O)OCC(C)O (stereo partly drawn) | 22.1% | -2.35% | 8.9% | -30.6% | -2.85% | -20.4% |
| CCCCCCCCn1c(N)c(C#N)cnc1=S | -27.9% | 9.65% | -3.45% | -20.2% | 12% | 1.2% |
| O=C1Cn2c(cc(=O)c3ccccc32)O1 | 37.5% | 13.6% | 5.9% | -9.35% | 9.8% | 14.8% |
| CN1CCc2ccccc2C1Cc1cc(OCc2ccccc2)ccc1N (stereo not drawn) | 36.2% | 1.25% | 23.6% | 30.6% | 14.8% | 22.1% |
| CSC1(C)C(=O)Nc2ccccc21 (stereo not drawn) | -4.15% | -9.65% | -0.35% | -20.8% | -36.3% | 3.6% |
| CC1OC(OC2CCC3(C)C(CCC4C3CC(O)C3(C)C(C5=CC(=O)OC5)CCC43O)C2)CC(O)C1OC1CC(O)C(OC2CC(O)C(OC3OC(CO)C(O)C(O)C3O)C(C)O2)C(C)O1 (stereo not drawn) | 16.4% | -7.7% | -0.4% | 4.35% | 10.6% | 20.1% |
| c1ccc(/C2=C(\c3ccccc3)CSSSSC2)cc1 | 68.5% | 48.4% | 45.4% | 43.2% | 62.9% | 89% (active) |
| CN(C)c1ccc2c(c1)Cc1cc(N3C(=O)C=CC3=O)ccc1-2 | 97.3% (active) | 98% (active) | 98.9% (active) | 97.6% (active) | 98.2% (active) | 98.5% (active) |
| C=C1C(=O)OC2C1CCC(C)=C1C(=O)C=C(C)C12 (stereo not drawn) | -24.3% | -12.5% | -6.6% | 13.2% | -13.9% | -16.2% |
| OC1CCCCC1C1CCCCC1 (stereo not drawn) | 28.9% | 4.45% | 15.2% | 22.3% | -4.4% | 26.7% |
| C#CCOC(=O)[C@@H](C)c1ccc2cc(OC)ccc2c1 | 11.2% | 4.25% | 52.3% | 17.4% | 36.6% | 43% |
| CCNc1nc(C)nc2c1cnn2C | 5% | 4.85% | -1.85% | -13.2% | 17.8% | -1% |
| CC(C)(Cc1ccccc1)NC1=NCCO1 | -31.9% | -18.8% | -17.6% | -6.2% | -12.2% | -2.6% |
| Cc1ccccc1-[n+]1noc(N)n1 | 4.75% | 0.45% | -14.6% | 3.85% | -0.7% | 12.6% |
| CCOC(=O)[C@H]1C(CC)=NOC1C (stereo partly drawn) | 9.95% | 13.2% | 2.9% | -27.5% | 4.25% | 2.4% |
| CCn1c(=O)c2ccccc2c2cc([N+](=O)[O-])ccc21 | 7.65% | 18.1% | 2.75% | 17.1% | 12.2% | -2.7% |
| CC(=O)/C(=C/n1c(=S)sc2ccccc21)C(=O)Nc1ccc([N+](=O)[O-])cc1 | 6.4% | 4.55% | -2.45% | -15.8% | -19.8% | -8.7% |
